The results in this text go back to PubChem BioAssay (NCATS).

Each structure is given as a SMILES string. “And” between values parts separate entries of the source, which are not always exact repeats. Equal values may be shown once. Values without a mark were called inactive. Inconclusive results are not listed. The source made the active and inactive calls. Calls come from the whole dose curve; as a rule, active = well fitted curve in the direction sought with a large enough effect; inconclusive = small, poorly fitted or top-dose-only effect, or another doubt; inactive = no such curve, though single readings can be large; an effect the other way counts as inactive or inconclusive.

A short description of assay [1]: Cell Viability - N2a (AID 540).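 Note: cells exposed to compound for 40 h at 37 °C; plate controls were DMSO alone for no effect and tamoxifen control for full effect; nearly all actives have a fitted effect of over 45% in size.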 The conditions noted are these: N2a mouse neuroblastoma cell viability; activity change, negative = cytotoxicity: at 92.2 µM (top of the series). The method in brief: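 In this qHTS cytotoxicity screen, ATP-dependent luciferase luminescence reports viable N2a cells after a 40 hr compound exposure in complete culture medium. Potencies are AC50 values from standard Hill equation fits.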

Assay [2] in a line: Cell Viability - HUV-EC-C (AID 542). Note: % is set by controls: 0 for no effect and ±100 for the full control effect; nearly all actives have a fitted effect of over 35% in size. Put shortly: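 Concentration-dependent ATP loss in HUV-EC-C cells is the measure. Exposure lasts 40 hr at 37 °C; luminescence follows CellTiter-Glo addition, and Hill fits give AC50.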
Assay [3] is described as follows: Cell Viability - Renal Proximal Tubule (AID 545). Note: nearly all actives have a fitted effect of over 40% in size. The conditions noted are these: renal proximal tubule cells viability, primary cells of rat origin; at 91.7 µM (top of the series). Put shortly: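 In this qHTS format, normal rat kidney-derived proximal tubule cells in complete culture medium receive compound titrations, then sit 40 hours at 37 °C before luciferase-based ATP quantitation; potency is reported as AC50 from concentration-response curves.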

Assay [4] is described as follows: Cellular Toxicity (caspase-3) Jurkat (AID 655).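 Note: cells exposed to compound for 16 h at 37 °C before reading.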 The conditions noted are these: Jurkat caspase-3 activation, luminescence, DMSO = 0%, tamoxifen = 100%; at 92.2 µM (top of the series). The method in brief:
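qHTS in human Jurkat T-cell leukemia line: 16 hr compound treatment at 37 °C, caspase-3/7 activity measured by Caspase-Glo luminescence. AC50 derived from Hill equation.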

Assay [5] can be described thus: Cellular Toxicity (caspase-3) SHSY5Y (AID 657).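 Note: cells exposed to compound for 16 hours at 37 °C.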 The method in brief: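 Readout: caspase-cleaved peptide-aminoluciferin substrate driving luciferase light in SH-SY5Y neuroblastoma cells after 16 h treatment. Response normalized to DMSO and 10 uM staurosporine controls.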
Assay [6] is described as follows: Cellular Toxicity (caspase-3) SK-N-SH (AID 661).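 Note: cells exposed to compound for 16 hours; 0% = DMSO basal and 100% = 10 µM staurosporine.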 Put shortly: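 Apoptosis readout in SK-N-SH neuroblastoma: Caspase-Glo 3/7 luminescence following 16 hr treatment in complete culture medium. Normalization used DMSO and 10 uM staurosporine controls.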
The nature of assay [7]: Cellular Toxicity (caspase-3) H-4-II-E (AID 663).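 Note: cells exposed to compound for 16 hr before readout.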 The conditions noted are these: Potency: caspase-3 activation. Put shortly: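 Caspase 3/7 activation measured by luminescent aminoluciferin substrate cleavage after 16 hr compound treatment of H-4-II-E cells in complete medium. Increase normalized between DMSO (basal) and 100 uM tamoxifen (100%); Hill-equation AC50 from concentration-response.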

Assay [8] is described as follows: Cellular Toxicity (caspase-3) N2a (AID 665).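 Note: compound exposure lasted 16 h at 37 °C before readout.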 Put shortly: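 Concentration-response qHTS: compound-induced caspase-3/7 luminescence in N2a cells (16 h, 37 °C), relative to DMSO and 10 uM staurosporine controls; AC50 obtained using the standard Hill equation.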
The nature of assay [9]: Cell Viability - LYMP2-001 (AID 921). Note: nearly all actives have a fitted effect of over 70% in size. Note: potency is the fitted concentration of half-maximal effect. Put shortly:
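A lymphoblastoid cell line of human origin was treated with library compounds across a concentration series for 24 hours, and viable cell number was estimated from ATP-driven luciferase light output. Hill modeling gave AC50.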

The nature of assay [10]: Cell Viability - LYMP1-002 - Assay at 16 hr (AID 948).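 For activity change, negative = cytotoxicity: 0% = DMSO alone and full effect = 92 µM tetraoctylammonium bromide.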 Note: potency is the fitted concentration of half-maximal effect. The method in brief:
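In this qHTS, lymphoblastoid LYMP1-002 cells (human) receive compounds for 16 hr at 37 C. Viability is taken from CellTiter-Glo ATP luminescence, and AC50 derives from standard Hill fits.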

The nature of assay [11]: Cell Viability - LYMP1-003 - Assay at 24 hr (AID 963). Note: potency is the fitted concentration of half-maximal effect. The method in brief:
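The lymphoblastoid line was treated with titrated compounds for 24 hours, and viable cell number estimated from luciferase-based ATP luminescence.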

Assay [12] is described as follows: Cell Viability - LYMP2-003 (AID 965).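 For activity change, negative = cytotoxicity: 0% = DMSO only and full effect = 92 µM tetraoctylammonium bromide.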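 Note: cells exposed to compounds for 24 h before reading; nearly all actives have a fitted effect of over 50% in size.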 Note: potency is the fitted concentration of half-maximal effect. Put shortly:
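qHTS, human lymphoblastoid line, 2500 cells/well, complete medium. 24 h drug, 37 C. ATP-based luminescent readout; Hill-fit AC50.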

The nature of assay [13]: Cell Viability - LYMP2-005 (AID 967). Note: potency is the fitted concentration of half-maximal effect. The method in brief:
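Luciferase-based ATP quantitation served as the viability measure in human lymphoblastoid LYMP2-005 cells exposed to test compounds for 24 h at 37 C in complete culture medium. Potency (AC50) was obtained by fitting concentration-response curves with the Hill equation.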

A short description of assay [14]: Cell Viability - LYMP2-009 (AID 968). Note: nearly all actives have a fitted effect of over 55% in size. Note: potency is the fitted concentration of half-maximal effect.
A short description of assay [15]: Cell Viability - LYMP2-019 (AID 973).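 For activity change, negative = cytotoxicity: 0% = DMSO alone and full effect = 92 µM tetraoctylammonium bromide.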 Note: nearly all actives have a fitted effect of over 55% in size. Note: potency is the fitted concentration of half-maximal effect. Put shortly:
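AC50 values come from Hill-equation modelling of qHTS concentration-response curves, where viability is measured as luciferase-based ATP luminescence in the lymphoblastoid line after 24 hr compound exposure in complete culture medium.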

Assay [16] in a line: Cell Viability - LYMP2-023 (AID 975).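 For activity change, negative = cytotoxicity: cellular ATP measured by luciferase luminescence as viability proxy; plate controls were DMSO only for no effect and 92 µM tetraoctylammonium bromide control for full effect.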 Note: nearly all actives have a fitted effect of over 55% in size. Note: potency is the fitted concentration of half-maximal effect. Put shortly: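 In this qHTS, ATP-based luciferase luminescence (CellTiter-Glo) is quantified in human lymphoblastoid cells after 24 hr compound treatment at 37 C; tetraoctylammonium bromide serves as positive control. Concentration-response curves are Hill-fitted to give AC50.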
Assay [17] is described as follows: Cell Viability - LYMP2-025 (AID 976).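 For activity change, negative = cytotoxicity: plate controls were DMSO only for no effect and tetraoctylammonium bromide control for full effect.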 Note: potency is the fitted concentration of half-maximal effect. The method in brief:
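Luminescent ATP readout after 24 hr treatment of a human lymphoblastoid line (LYMP2-025, 2500 cells/well, 37 C). Reagent developed 30 min at room temperature; AC50 fitted with the Hill equation.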

Assay [18] is described as follows: Cell Viability - LYMP2-008 (AID 980). For activity change, negative = cytotoxicity: % is set by controls: 0 for no effect and ±100 for the full control effect. Note: nearly all actives have a fitted effect of over 60% in size. Note: potency is the fitted concentration of half-maximal effect. Put shortly: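 Measured: ATP-dependent luminescence, proportional to viable cell number, in human lymphoblastoid cells treated 24 hr with compound in complete culture medium. Values are AC50s from Hill-equation modelling of qHTS titrations.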
Assay [19] can be described thus: Cell Viability - LYMP2-014 (AID 983).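 For activity change, negative = cytotoxicity: plate controls were DMSO only for no effect and 92 µM tetraoctylammonium bromide for full effect.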 Note: nearly all actives have a fitted effect of over 50% in size. Note: potency is the fitted concentration of half-maximal effect. The method in brief: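 Quantitative HTS in lymphoblastoid cells: 24 hr compound exposure, then CellTiter-Glo ATP luminescence. Positive control was tetraoctylammonium bromide, 6.4pM to 92 uM.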
A short description of assay [20]: Cell Viability - LYMP2-026 (AID 989). Note: nearly all actives have a fitted effect of over 50% in size. Note: potency is the fitted concentration of half-maximal effect. Put shortly:
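Acute toxicity screen in complete culture medium, with 24 hr compound exposure at 37 C. Viability read as cellular ATP via luciferase reaction, with tetraoctylammonium bromide (6.4pM to 92 uM) as positive control.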

Regarding `COC(=O)c1ccc(C=O)cc1`, the activity change, negative = cytotoxicity in assay [1] is -4.37%; in assay [3] it was -14.2%. For the same compound, the outcome in [2], in assay [5], in assay [6] and in assay [8] was inactive. Besides, the caspase-3 activation in assay [4] is 13.7%. The Potency result in [7], in assay [9], in assay [10], in assay [11], in assay [12] and in [13] was “inactive” throughout. Moreover, the Potency result in [14], in assay [15], in assay [16], in [17], in assay [18] and in assay [19] was “inactive” each time. For the same compound, in [20], the Potency entry was “inactive”.
For the compound `Nc1ccc(Cl)cc1Cl`, the activity change, negative = cytotoxicity in [1] was 7.32%; in assay [3] it was -0.932%. For the same compound, the result in [2], in assay [5], in [6] and in [8] was inactive. Further, the caspase-3 activation in assay [4] is 0.852%. The Potency entry in assay [7], in assay [9], in assay [10], in assay [11], in [12] and in [13] was “inactive” each time. In addition, the Potency result in [14], in assay [15], in assay [16], in assay [17], in assay [18] and in assay [19] was “inactive” in each case. Further, the Potency result in assay [20] is “inactive”.
For the compound `O=[N+]([O-])c1cccc(Cl)c1Cl`, the activity change, negative = cytotoxicity in assay [1] was -3.99%; in assay [3], -2.04%. Besides, the result in assay [2], in assay [5], in assay [6] and in assay [8] was inactive. The caspase-3 activation in [4] is 1.08%. Further, the Potency result in assay [7], in assay [9], in assay [10], in [11], in assay [12] and in assay [13] was “inactive” throughout. The Potency result in [14], in assay [15], in [16], in assay [17], in assay [18] and in assay [19] was “inactive” throughout. The Potency result in [20] was “inactive”.
As for `CC(=O)OC/C=C(\C)CCC=C(C)C`, the results for the activity change, negative = cytotoxicity in assay [1] and in assay [3] were -0.528% and 3.05%, respectively. The compound was classed as inactive in [2], in assay [5], in assay [6] and in assay [8]. Also, the caspase-3 activation in assay [4] was 1.05%. Moreover, the Potency result in assay [7], in assay [10], in assay [11], in [12], in [13] and in assay [14] was “inactive” throughout. Further, the Potency entry in [15], in assay [16], in assay [17], in assay [18], in [19] and in assay [20] was “inactive” each time.
In the case of `Clc1cc(Cl)c(Cl)c(Cl)c1Cl`, the values for the activity change, negative = cytotoxicity in assay [1] and in [3] were -10.3% and -5.98%, respectively. Moreover, the compound was classed as inactive in assay [2], in assay [5], in assay [6] and in [8]. Also, in [4], the caspase-3 activation is 1.31%. Moreover, the Potency result in assay [7], in assay [9], in assay [10], in [11], in assay [12] and in [13] was “inactive” each time. The Potency result in [14], in assay [15], in assay [16], in assay [17], in assay [18] and in assay [19] was “inactive” each time. Moreover, the Potency entry in assay [20] was “inactive”.
Turning to `C=CC(=O)OCCOCCOCCOCCOC(=O)C=C`, the activity change, negative = cytotoxicity is -110% (active) and -111% (active) in assay [1]; -95.5% (active) and -108% (active) in [3]. Also, the result in assay [8] was inactive. The Potency in assay [9] is 15.8 µM (active); in [10], 31.6 µM (active); in assay [11], 31.6 µM (active) and 39.8 µM (active); in assay [12], 12.6 µM (active) and 15.8 µM (active); in assay [13], 10 µM (active) and 15.8 µM (active); in [14], 15.8 µM (active). In addition, the Potency in assay [15] was 25.1 µM (active) and 31.6 µM (active); in assay [16] it was 25.1 µM (active) and 31.6 µM (active); in [17] it was 25.1 µM (active); in assay [18], 25.1 µM (active); in assay [19] it was 20 µM (active) and 25.1 µM (active); in assay [20] it was 15.8 µM (active) and 20 µM (active).
